Measurements reported in PubChem BioAssay (Tox21).
Results filed as inconclusive are left out. Active and inactive are the calls of the source. Unless noted, calls follow the shape of the dose curve; as a rule, active = well fitted curve in the direction sought with a large enough effect in the repeat runs; inconclusive = weak or mixed curves; inactive = no such curve, though single readings can be large; an effect the other way counts as inactive or inconclusive.

Legend:
[1] = qHTS RealTime-Glo MT Cell Viability Assay in HEK293 cells - 0 hour (AID 1224880); also: top concentration of the series differs between compounds; nearly all actives have a fitted effect of over 45% in size
In short: (§1)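 Nonlytic bioluminescent viability monitoring. HEK293 at 600 cells/well with reagent; 5 h settle; compound transfer by pintool; plates held at 37 C and read at set time points.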

[2] = A CellTox Green Cytotoxicity Assay to monitor cytotoxicity in HEK293 cells - 32 hour (AID 1224881); also: nearly all actives have a fitted effect of over 40% in size
In short: (§2)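 Cytotoxicity was tracked continuously in HEK293 cells by a DNA-binding dye excluded from viable cells. Compounds were transferred in DMSO 5 h after seeding; fluorescence was recorded at intervals up to 40 h.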

[3] = A CellTox Green Cytotoxicity Assay to monitor cytotoxicity in HepG2 cells - 32 hour (AID 1224883); also: nearly all actives have a fitted effect of over 50% in size
In short: (§3)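 Real-time, homogeneous cytotoxicity readout: dead-cell DNA staining by CellTox Green in HepG2 monolayers, fluorescence measured at timed intervals up to 40 h of continuous compound exposure.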

[4] = A CellTox Green Cytotoxicity Assay to monitor cytotoxicity in HEK293 cells - 8 hour (AID 1224884); also: nearly all actives have a fitted effect of over 35% in size
In short: as §2

[5] = qHTS RealTime-Glo MT Cell Viability Assay in HepG2 cells - 16 hour (AID 1224885); also: nearly all actives have a fitted effect of over 50% in size
In short: (§4)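 HepG2 cells (600/well) were dispensed with RealTime-Glo reagents, incubated 5 h at 37 °C, then treated with compounds in DMSO for up to 40 h. Nonlytic NanoLuc luminescence reflecting viable cells was read at each stated time point.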

[6] = qHTS RealTime-Glo MT Cell Viability Assay in HEK293 cells - 24 hour (AID 1224886); also: top concentration of the series differs between compounds; nearly all actives have a fitted effect of over 50% in size
In short: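 HEK293 cells seeded with NanoLuc/prosubstrate reagent, rested 5 h at 37 C, then dosed and kept at 37 C up to 40 h. Nonlytic real-time luminescence from viable cells read at 0, 8, 16, 24, 32 and 40 h.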

[7] = A CellTox Green Cytotoxicity Assay to monitor cytotoxicity in HEK293 cells - 16 hour (AID 1224888); also: nearly all actives have a fitted effect of over 35% in size
In short: as §2

[8] = qHTS RealTime-Glo MT Cell Viability Assay in HepG2 cells - 0 hour (AID 1224889); also: nearly all actives have a fitted effect of over 50% in size
In short: as §4

[9] = A CellTox Green Cytotoxicity Assay to monitor cytotoxicity in HepG2 cells - 8 hour (AID 1224890); also: nearly all actives have a fitted effect of over 45% in size
In short: as §3

[10] = qHTS assay to identify small molecule antagonists of the estrogen receptor alpha (ER-alpha) signaling pathway using the BG1 cell line in the presence of 0.1 nM 17-beta-estradiol - cell viability counter screen (AID 1259241); also: nearly all actives have a fitted effect of over 40% in size
In short: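 VM7Luc4E2 cells (endogenous full-length ER-alpha, 4xERE-luciferase), cultured 5 days in charcoal-stripped serum, exposed to compounds with 0.1 nM 17beta-estradiol (final) for 22 hr at 37C. Viability read in same wells as live-cell protease fluorescence after 30 min.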

[11] = qHTS assay to identify small molecule antagonists of the androgen receptor (AR) signaling pathway using the MDA cell line in the presence of 0.5 nM R1881 - cell viability counter screen (AID 1259242); also: nearly all actives have a fitted effect of over 45% in size
In short: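 Cytotoxicity toward MDA-kb2 cells is measured by CellTiter-Fluor live-cell protease fluorescence after 16 hr compound exposure at 37C in the presence of 0.5 nM R1881 stimulator.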

[12] = target: Estrogen receptor (Homo sapiens) (UniProt P03372); test: qHTS assay to identify small molecule antagonists of the estrogen receptor alpha (ER-alpha) signaling pathway using the BG1 cell line in the presence of 0.1 nM 17-beta-estradiol (AID 1259244); also: nearly all actives have a fitted effect of over 50% in size
Chain of Estrogen receptor (Homo sapiens) (P03372 whole entry, looked up): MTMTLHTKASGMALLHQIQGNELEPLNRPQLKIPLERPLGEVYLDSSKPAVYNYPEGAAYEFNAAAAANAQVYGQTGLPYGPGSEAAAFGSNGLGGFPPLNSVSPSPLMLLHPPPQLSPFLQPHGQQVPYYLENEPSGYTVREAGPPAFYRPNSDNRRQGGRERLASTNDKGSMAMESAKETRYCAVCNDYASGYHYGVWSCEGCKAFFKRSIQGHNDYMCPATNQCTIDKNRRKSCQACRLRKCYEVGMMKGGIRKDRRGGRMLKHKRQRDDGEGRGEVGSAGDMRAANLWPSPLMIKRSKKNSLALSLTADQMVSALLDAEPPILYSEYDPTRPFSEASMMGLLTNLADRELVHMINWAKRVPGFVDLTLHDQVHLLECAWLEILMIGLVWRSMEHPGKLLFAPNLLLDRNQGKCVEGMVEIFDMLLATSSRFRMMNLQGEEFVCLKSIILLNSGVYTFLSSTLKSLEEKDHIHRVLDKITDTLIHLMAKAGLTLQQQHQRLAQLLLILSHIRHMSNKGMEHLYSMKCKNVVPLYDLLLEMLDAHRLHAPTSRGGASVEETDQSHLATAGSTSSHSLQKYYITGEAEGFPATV
In short: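 After 5 days in hormone-depleted medium (charcoal-stripped serum, no phenol red), VM7Luc4E2 cells were seeded, incubated 24 h, then co-treated with compound and 0.1 nM (final) estradiol for 22 h before luminescence detection.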

[13] = qHTS assay to identify small molecule HDAC inhibitors - cell viability counter screen (AID 1259365)
In short: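 Wild-type HCT-116 cells, 1,500/well, cultured overnight, then compound-treated 2 h at 37 C. Viability measured as ATP luminescence with CellTiter-Glo after 30 min at room temperature.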

[14] = qHTS assay to identify small molecule agonists of the sonic hedgehog signaling (Shh) pathway - cell viability counter screen (AID 1259366); also: nearly all actives have a fitted effect of over 50% in size
In short: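 NIH/3T3-derived Gli1-Luc reporter cells, 2,000 per well, received compound after 4 h and were treated about 23 h at 37C. Viability measured in the same wells by CellTiter-Fluor fluorescence after 1 h.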

[15] = qHTS assay to identify small molecule antagonists of the sonic hedgehog signaling (Shh) pathway - cell viability counter screen (AID 1259367); also: nearly all actives have a fitted effect of over 55% in size
In short: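 Using CellTiter-Fluor, viability of Gli1-Luc reporter 3T3 cells is read by fluorescence in the wells used for the Shh luciferase assay. Treatment lasts 23 hr with conditioned medium, then reagent 1 hr at 37C.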

[16] = A CellTox Green Cytotoxicity Assay to monitor cytotoxicity in HepG2 cells - 0 hour (AID 1224882); also: nearly all actives have a fitted effect of over 35% in size
In short: as §3

[17] = qHTS RealTime-Glo MT Cell Viability Assay in HEK293 cells - 8 hour (AID 1224887)
In short: as §1

[18] = qHTS assay to identify small molecule HDAC inhibitors (AID 1259364); also: top concentration of the series differs between compounds; nearly all actives have a fitted effect of over 45% in size
In short: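 Homogeneous cell-based luminescent assay of endogenous class I/II HDAC activity; HCT-116 cells, 2 h compound exposure, 30 min HDAC-Glo development at RT.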

[19] = target: Androgen receptor (Homo sapiens) (UniProt P10275); test: qHTS assay to identify small molecule antagonists of the androgen receptor (AR) signaling pathway using the MDA cell line in the presence of 0.5 nM R1881 (AID 1259243); also: nearly all actives have a fitted effect of over 50% in size
Chain of Androgen receptor (Homo sapiens) (P10275 whole entry, looked up): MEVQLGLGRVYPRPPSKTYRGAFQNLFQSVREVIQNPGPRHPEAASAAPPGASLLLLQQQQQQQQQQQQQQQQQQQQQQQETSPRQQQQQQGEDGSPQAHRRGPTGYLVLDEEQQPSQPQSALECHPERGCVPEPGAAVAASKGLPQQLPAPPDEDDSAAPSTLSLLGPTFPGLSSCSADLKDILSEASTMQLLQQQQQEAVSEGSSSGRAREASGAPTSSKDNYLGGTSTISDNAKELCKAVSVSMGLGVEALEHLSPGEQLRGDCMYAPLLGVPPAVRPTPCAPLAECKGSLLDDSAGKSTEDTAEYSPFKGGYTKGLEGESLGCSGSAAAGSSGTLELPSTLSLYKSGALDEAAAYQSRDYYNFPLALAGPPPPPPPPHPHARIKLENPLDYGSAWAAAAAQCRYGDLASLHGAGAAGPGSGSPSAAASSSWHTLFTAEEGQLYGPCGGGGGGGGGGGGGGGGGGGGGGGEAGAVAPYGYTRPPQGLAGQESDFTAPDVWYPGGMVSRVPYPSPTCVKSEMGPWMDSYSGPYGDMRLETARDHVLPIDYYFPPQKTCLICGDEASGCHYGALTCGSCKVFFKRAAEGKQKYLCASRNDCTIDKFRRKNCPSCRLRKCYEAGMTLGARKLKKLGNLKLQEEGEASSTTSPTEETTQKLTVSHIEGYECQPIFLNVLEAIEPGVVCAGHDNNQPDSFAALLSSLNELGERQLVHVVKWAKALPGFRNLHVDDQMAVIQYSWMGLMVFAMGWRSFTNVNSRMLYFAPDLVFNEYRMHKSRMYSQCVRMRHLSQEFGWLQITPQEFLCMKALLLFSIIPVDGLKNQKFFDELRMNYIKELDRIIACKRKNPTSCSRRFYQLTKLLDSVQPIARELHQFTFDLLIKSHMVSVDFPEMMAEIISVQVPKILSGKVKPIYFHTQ
In short: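 Steps: seed MDA-kb2 cells, incubate 5 hr at 37C; pin-transfer compounds in DMSO; add R1881 to 0.5 nM final; incubate 16 hr; add ONE-Glo, wait 30 min at room temperature; read luminescence.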

[20] = qHTS assay to identify small molecule phospholipidosis (PLD) inducers (AID 1259344; active = well fitted curve in the direction sought with a large enough effect; an effect the other way counts as inactive or inconclusive)
In short: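 Fluorescent phospholipid staining (LipidTOX Red) measured by automated microscopy in fixed HepG2 cells after 24 h treatment; nuclei counterstained with Hoechst 33342; amiodarone as reference inducer.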

Measured: Potency

SCCc1cnccn1
not listed: [16] | [17] | [18] | [19] | [20]
inactive: all other assays above

CC(C)c1ccc(C(=O)N=C(N)N)cc1S(C)(=O)=O
not listed: [3] | [6] | [15] | [19] | [20]
inactive: all other assays above

CC(=O)c1ccc[nH]1
not listed: [16] | [20]
inactive: all other assays above

COc1cc(NC(C)CCCN)c2ncccc2c1 (configuration not stated)
not listed: [3] | [10] | [15] | [17] | [19]
inactive: all other assays above

CC(=O)C(C)=O
not listed: [3] | [12] | [17] | [19] | [20]
inactive: all other assays above

COc1cc(S(=O)(=O)Nc2ccccc2)c(OC)cc1N
not listed: [3] | [5] | [19] | [20]
inactive: all other assays above

COC(=O)c1sccc1S(N)(=O)=O
not listed: [3] | [6] | [17] | [18] | [19] | [20]
inactive: all other assays above

C=CC(=O)NC(C)C
not listed: [16] | [19] | [20]
inactive: all other assays above

Cc1ccc(S(=O)(=O)NC(=O)NC2CCCCC2)cc1
not listed: [3] | [6] | [19]
inactive: all other assays above
